Test in all cases: DAPPL (digital affinity profiling via proximity ligation, sequencing); 10 mM Tris-HCl pH 7.5, 50 mM NaCl, 1 mM DTT, 4% glycerol, room temperature, 30 min; GST-TFs on glutathione beads, 16-mer random dsDNA library, 0.1% formaldehyde crosslink after washing; high values mean tight binding
Test [1] addresses T1, FEV (Homo sapiens, UniProt Q99581 1-238).
T1 sequence: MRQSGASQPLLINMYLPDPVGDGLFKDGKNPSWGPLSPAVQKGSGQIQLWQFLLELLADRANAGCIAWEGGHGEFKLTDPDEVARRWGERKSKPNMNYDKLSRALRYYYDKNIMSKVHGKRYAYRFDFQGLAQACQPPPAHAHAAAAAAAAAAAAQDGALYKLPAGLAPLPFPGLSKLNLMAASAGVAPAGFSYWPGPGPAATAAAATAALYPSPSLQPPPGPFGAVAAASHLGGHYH
The following applies: protein: recombinant; tags: N-terminal GST; dsDNA, one strand shown. A digest of the protocol: (§1)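 Beads coated with glutathione captured GST-fused human transcription factors that had been expressed in yeast, and the factors were then given DNA barcodes and pooled with a tag-only sample. The pools were incubated with 200 nmole of a random double-stranded 16-mer DNA library in Tris/NaCl/DTT/glycerol buffer for 30 min at room temperature, washed, crosslinked with 0.1% formaldehyde and proximity-ligated with BsaI/T4 ligase at 37 °C for 1 h. PCR amplification and Illumina NextSeq500 sequencing came last. Binding signal is each hexamer's read frequency for a factor divided by its frequency for the tag-only sample.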

Test [2] addresses HSF1 (Homo sapiens, UniProt Q00613 1-529). The following applies: protein: recombinant; tags: N-terminal GST; chain copies: 3; dsDNA, one strand shown. The essentials: as §1
For test [3], the target named is CRX (Homo sapiens, UniProt O43186 1-299). The following applies: protein: recombinant; tags: N-terminal GST; dsDNA, one strand shown. A digest of the protocol: as §1
Test [4] addresses T2, SPDEF (Homo sapiens, UniProt O95238 1-335).
T2 sequence: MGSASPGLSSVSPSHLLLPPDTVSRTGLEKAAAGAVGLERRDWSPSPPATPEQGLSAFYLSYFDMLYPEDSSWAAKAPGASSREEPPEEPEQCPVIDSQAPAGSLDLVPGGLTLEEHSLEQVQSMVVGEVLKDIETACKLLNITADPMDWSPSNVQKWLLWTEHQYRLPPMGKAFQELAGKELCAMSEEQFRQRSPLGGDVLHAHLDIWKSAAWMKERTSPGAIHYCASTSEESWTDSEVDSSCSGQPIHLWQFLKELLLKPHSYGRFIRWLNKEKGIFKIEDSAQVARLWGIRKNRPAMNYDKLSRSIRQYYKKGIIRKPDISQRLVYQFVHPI
The note with it: protein: recombinant; tags: N-terminal GST; dsDNA, one strand shown. The essentials:
as §1

The target in test [5] is T3, ELF5 (Homo sapiens, UniProt Q9UKW6-2 1-255).
T3 sequence: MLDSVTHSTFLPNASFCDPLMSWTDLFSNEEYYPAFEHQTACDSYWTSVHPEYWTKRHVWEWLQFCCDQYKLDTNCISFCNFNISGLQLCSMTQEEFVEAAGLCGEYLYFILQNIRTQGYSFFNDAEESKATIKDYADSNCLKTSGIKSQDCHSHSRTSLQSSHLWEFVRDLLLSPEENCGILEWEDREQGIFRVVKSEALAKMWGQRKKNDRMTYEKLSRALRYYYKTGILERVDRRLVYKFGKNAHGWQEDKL
The following applies: protein: recombinant; tags: N-terminal GST; dsDNA, one strand shown. The essentials:
as §1

The target of test [6] is SPI1 (Homo sapiens, UniProt P17947 1-270). The following applies: protein: recombinant; tags: N-terminal GST; dsDNA, one strand shown. The essentials: as §1

Sequence of HSF1 (Q00613 whole entry): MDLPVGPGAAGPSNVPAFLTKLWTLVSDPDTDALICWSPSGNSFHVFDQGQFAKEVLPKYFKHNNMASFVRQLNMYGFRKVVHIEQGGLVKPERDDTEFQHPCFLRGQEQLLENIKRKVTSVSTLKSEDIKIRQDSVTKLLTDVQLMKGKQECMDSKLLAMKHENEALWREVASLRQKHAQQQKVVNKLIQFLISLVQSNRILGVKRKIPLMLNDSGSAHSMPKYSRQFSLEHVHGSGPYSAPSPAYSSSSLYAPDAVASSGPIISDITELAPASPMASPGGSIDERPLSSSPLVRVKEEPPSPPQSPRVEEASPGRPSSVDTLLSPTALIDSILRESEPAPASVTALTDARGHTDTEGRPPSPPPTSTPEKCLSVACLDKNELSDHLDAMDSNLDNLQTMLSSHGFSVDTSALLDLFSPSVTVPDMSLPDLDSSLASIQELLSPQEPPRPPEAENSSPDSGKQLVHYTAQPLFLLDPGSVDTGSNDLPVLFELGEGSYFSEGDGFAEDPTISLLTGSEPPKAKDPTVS
Sequence of CRX (O43186 whole entry): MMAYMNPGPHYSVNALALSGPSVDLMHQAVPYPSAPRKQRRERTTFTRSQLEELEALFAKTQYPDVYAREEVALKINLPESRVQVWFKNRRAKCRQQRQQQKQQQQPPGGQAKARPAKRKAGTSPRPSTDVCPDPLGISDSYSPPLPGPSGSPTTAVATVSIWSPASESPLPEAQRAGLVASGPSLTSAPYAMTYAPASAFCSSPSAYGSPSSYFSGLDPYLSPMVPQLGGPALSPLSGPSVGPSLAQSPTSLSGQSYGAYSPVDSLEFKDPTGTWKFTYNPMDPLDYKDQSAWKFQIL

As to GATCCA, the binding signal in test [1] was 1.07 fold enrichment (6-mer frequency, TF over GST control); in test [2], 1.21 fold enrichment (6-mer frequency, TF over GST control); in test [3], 1.23 fold enrichment (6-mer frequency, TF over GST control); in test [4], 1.17 fold enrichment (6-mer frequency, TF over GST control); in test [5] it was 1.03 fold enrichment (6-mer frequency, TF over GST control).

For the sequence GCCGCT, the binding signal in test [6] is 1.12 fold enrichment (6-mer frequency, TF over GST control); in test [1], 1.05 fold enrichment (6-mer frequency, TF over GST control); in test [3], 1.02 fold enrichment (6-mer frequency, TF over GST control); in test [5], 1.03 fold enrichment (6-mer frequency, TF over GST control).

As for AGAACA, the binding signal was 2.37 fold enrichment (6-mer frequency, TF over GST control) in test [2]; 1.22 fold enrichment (6-mer frequency, TF over GST control) in test [3]; 1.03 fold enrichment (6-mer frequency, TF over GST control) in test [4].

For TTGGAA, the binding signal in test [2] was 1.32 fold enrichment (6-mer frequency, TF over GST control); in test [3] it was 1.07 fold enrichment (6-mer frequency, TF over GST control).

For the sequence CGCGAT, the binding signal was 1.09 fold enrichment (6-mer frequency, TF over GST control) in test [6]; 1.23 fold enrichment (6-mer frequency, TF over GST control) in test [2]; 1.1 fold enrichment (6-mer frequency, TF over GST control) in test [3]; 1.05 fold enrichment (6-mer frequency, TF over GST control) in test [4]; 1.04 fold enrichment (6-mer frequency, TF over GST control) in test [5].

For the sequence GATGGG, the binding signal in test [4] was 1.08 fold enrichment (6-mer frequency, TF over GST control).

Turning to TCAGAT, the binding signal in test [6] is 1.08 fold enrichment (6-mer frequency, TF over GST control); in test [2], 1.21 fold enrichment (6-mer frequency, TF over GST control); in test [3] it was 1.45 fold enrichment (6-mer frequency, TF over GST control); in test [4], 1.07 fold enrichment (6-mer frequency, TF over GST control); in test [5], 1 fold enrichment (6-mer frequency, TF over GST control).

With GCTGCA, the binding signal in test [6] is 1 fold enrichment (6-mer frequency, TF over GST control); in test [1], 1.01 fold enrichment (6-mer frequency, TF over GST control).

As to GTTTGC, the binding signal is 1.03 fold enrichment (6-mer frequency, TF over GST control) in test [6] and 1.07 fold enrichment (6-mer frequency, TF over GST control) in test [5].

TAAGTC: the binding signal in test [2] is 1.21 fold enrichment (6-mer frequency, TF over GST control); in test [3], 1.79 fold enrichment (6-mer frequency, TF over GST control); in test [4] it was 1.01 fold enrichment (6-mer frequency, TF over GST control).

For CATTGC, the binding signal in test [6] was 1.05 fold enrichment (6-mer frequency, TF over GST control); in test [1], 1.04 fold enrichment (6-mer frequency, TF over GST control).

GGTTCT: the binding signal was 1.54 fold enrichment (6-mer frequency, TF over GST control) in test [2]; 1.01 fold enrichment (6-mer frequency, TF over GST control) in test [4]; 1.01 fold enrichment (6-mer frequency, TF over GST control) in test [5].

Consider CTCGGG, for which the binding signal in test [2] was 1.04 fold enrichment (6-mer frequency, TF over GST control).

As to TTGGAT, the binding signal in test [1] is 1 fold enrichment (6-mer frequency, TF over GST control); in test [2] it was 1.21 fold enrichment (6-mer frequency, TF over GST control); in test [3] it was 1.39 fold enrichment (6-mer frequency, TF over GST control); in test [4] it was 1.13 fold enrichment (6-mer frequency, TF over GST control).

For ATTCGG, in test [2], the binding signal is 1.11 fold enrichment (6-mer frequency, TF over GST control).

In the case of TACAGC, the binding signal was 1.01 fold enrichment (6-mer frequency, TF over GST control) in test [1]; 1.07 fold enrichment (6-mer frequency, TF over GST control) in test [3]; 1.07 fold enrichment (6-mer frequency, TF over GST control) in test [5].

On to AGCTGA, for which the binding signal in test [6] is 1.01 fold enrichment (6-mer frequency, TF over GST control); in test [3] it was 1.11 fold enrichment (6-mer frequency, TF over GST control).

Regarding TAGGTA, the binding signal is 1 fold enrichment (6-mer frequency, TF over GST control) in test [1]; 1.03 fold enrichment (6-mer frequency, TF over GST control) in test [2]; 1.22 fold enrichment (6-mer frequency, TF over GST control) in test [3]; 1.02 fold enrichment (6-mer frequency, TF over GST control) in test [4].

With TGGTTG, the binding signal in test [6] is 1.06 fold enrichment (6-mer frequency, TF over GST control); in test [5] it was 1 fold enrichment (6-mer frequency, TF over GST control).

CGTTGC: the binding signal was 1.11 fold enrichment (6-mer frequency, TF over GST control) in test [1]; 1.18 fold enrichment (6-mer frequency, TF over GST control) in test [4]; 1.03 fold enrichment (6-mer frequency, TF over GST control) in test [5].

In the case of ACCACG, the binding signal is 1.01 fold enrichment (6-mer frequency, TF over GST control) in test [6]; 1.05 fold enrichment (6-mer frequency, TF over GST control) in test [1]; 1.06 fold enrichment (6-mer frequency, TF over GST control) in test [4]; 1.02 fold enrichment (6-mer frequency, TF over GST control) in test [5].

On to CGCCAT, for which the binding signal in test [6] was 1.08 fold enrichment (6-mer frequency, TF over GST control); in test [5] it was 1.03 fold enrichment (6-mer frequency, TF over GST control).

For GATTAA, the binding signal in test [1] was 1.02 fold enrichment (6-mer frequency, TF over GST control); in test [2] it was 2.83 fold enrichment (6-mer frequency, TF over GST control); in test [3] it was 4.96 fold enrichment (6-mer frequency, TF over GST control); in test [4] it was 1.08 fold enrichment (6-mer frequency, TF over GST control).

With ACCCCT, the binding signal in test [6] is 1.1 fold enrichment (6-mer frequency, TF over GST control); in test [1] it was 1.08 fold enrichment (6-mer frequency, TF over GST control); in test [4], 1.16 fold enrichment (6-mer frequency, TF over GST control); in test [5], 1 fold enrichment (6-mer frequency, TF over GST control).

GTCACG: the binding signal was 1.05 fold enrichment (6-mer frequency, TF over GST control) in test [6] and 1.02 fold enrichment (6-mer frequency, TF over GST control) in test [4].

For the sequence TCTGGA, the binding signal in test [6] is 1.01 fold enrichment (6-mer frequency, TF over GST control); in test [1], 1.08 fold enrichment (6-mer frequency, TF over GST control); in test [2], 3.75 fold enrichment (6-mer frequency, TF over GST control); in test [3], 1.72 fold enrichment (6-mer frequency, TF over GST control).

With CGCAAC, the binding signal was 1.07 fold enrichment (6-mer frequency, TF over GST control) in test [1]; 1.03 fold enrichment (6-mer frequency, TF over GST control) in test [4]; 1.01 fold enrichment (6-mer frequency, TF over GST control) in test [5].

As to GCCGCA, the binding signal in test [1] was 1.01 fold enrichment (6-mer frequency, TF over GST control).

Regarding CACACC, the binding signal in test [1] was 1.07 fold enrichment (6-mer frequency, TF over GST control); in test [4] it was 1.02 fold enrichment (6-mer frequency, TF over GST control); in test [5], 1.03 fold enrichment (6-mer frequency, TF over GST control).

On to ATTGAG, for which the binding signal was 1 fold enrichment (6-mer frequency, TF over GST control) in test [6]; 1.11 fold enrichment (6-mer frequency, TF over GST control) in test [3]; 1.01 fold enrichment (6-mer frequency, TF over GST control) in test [4].

Take ATGCGT: the binding signal in test [6] was 1.03 fold enrichment (6-mer frequency, TF over GST control); in test [1] it was 1.01 fold enrichment (6-mer frequency, TF over GST control); in test [4] it was 1.07 fold enrichment (6-mer frequency, TF over GST control); in test [5], 1.03 fold enrichment (6-mer frequency, TF over GST control).

For the sequence TGTCAA, the binding signal in test [6] is 1 fold enrichment (6-mer frequency, TF over GST control); in test [5], 1.01 fold enrichment (6-mer frequency, TF over GST control).
